Assay results as given in PubChem BioAssay (NCATS).
Results filed as inconclusive are left out. Active and inactive are the calls of the source. Unless noted, calls follow the shape of the dose curve; as a rule, active = well fitted curve in the direction sought with a large enough effect; inconclusive = small, poorly fitted or top-dose-only effect, or another doubt; inactive = no such curve, though single readings can be large; an effect the other way counts as inactive or inconclusive.

Tests used:
[1] = Validation screen for small molecules that induce DNA re-replication in SW480 colon adenocarcinoma cells (AID 504364); conditions: DNA re-replication phenotype (high-content imaging); series mostly up to 46.1 µM
In short: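 Cells are treated 48 hr with test compound, stained 40 min with Hoechst at 37 C, and scanned for nuclear fluorescence; compounds inducing re-replication increase nuclei with elevated intensity.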

[2] = biological target: Peptidyl-prolyl cis-trans isomerase NIMA-interacting 1 (Homo sapiens) (UniProt Q13526); assay: qHTS Validation Assay to Find Inhibitors of Pin1 (AID 504536; active = well fitted inhibition curve with a large enough effect in the polarisation, with a control signal flat, not every such curve was filed as active; the % refers to the polarisation); conditions: Pin1 fluorescence polarization peptide binding assay; series mostly up to 57.5 µM
Chain of Peptidyl-prolyl cis-trans isomerase NIMA-interacting 1 (Homo sapiens) (Q13526 whole entry, looked up): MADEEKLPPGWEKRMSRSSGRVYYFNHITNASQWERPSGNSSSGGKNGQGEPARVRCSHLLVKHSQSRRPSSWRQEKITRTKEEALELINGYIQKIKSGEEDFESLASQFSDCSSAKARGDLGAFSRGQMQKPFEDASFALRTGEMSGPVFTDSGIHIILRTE
In short: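 Fluorescence polarization competition: compounds (titration) displace HiFluor-488-labeled Pin1-1b peptide from Pin1 (0.3 uM final) in pH 7.5 HEPES buffer with DTT, 10 min at room temperature; %Activity normalized to no-enzyme wells, curves fitted.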

[3] = biological target: Phosphoglycerate kinase, glycosomal (Trypanosoma brucei brucei) (UniProt P07378); assay: qHTS Validation Assay to Find Inhibitors of Phosphoglycerate Kinase (AID 504547); conditions: enzymatic PGK inhibition, coupled luminescence read-out; series mostly up to 57.5 µM
Chain of Phosphoglycerate kinase, glycosomal (Trypanosoma brucei brucei) (P07378 whole entry, looked up): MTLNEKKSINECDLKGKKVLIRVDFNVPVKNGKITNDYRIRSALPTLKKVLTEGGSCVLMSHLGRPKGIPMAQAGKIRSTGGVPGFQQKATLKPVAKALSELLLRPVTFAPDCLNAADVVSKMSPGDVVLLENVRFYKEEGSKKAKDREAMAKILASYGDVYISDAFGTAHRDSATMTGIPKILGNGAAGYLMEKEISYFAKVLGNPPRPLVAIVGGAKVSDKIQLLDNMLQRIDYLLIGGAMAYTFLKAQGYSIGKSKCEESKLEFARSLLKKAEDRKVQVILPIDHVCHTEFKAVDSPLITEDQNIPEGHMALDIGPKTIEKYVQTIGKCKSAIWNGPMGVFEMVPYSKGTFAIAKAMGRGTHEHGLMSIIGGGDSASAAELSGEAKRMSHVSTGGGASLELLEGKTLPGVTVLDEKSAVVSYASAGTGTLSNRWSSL
In short: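 Inhibition of the enzyme is judged by a Kinase-Glo Plus luminescent signal following a one-hour incubation at room temperature. Because 1,3-BPG is unstable, it is made in situ by GAPDH at 100nM final; no-PGK wells define the baseline.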

[4] = biological target: phosphoglycerate mutase (Leishmania major) (UniProt Q4Q090); assay: qHTS Validation Assay to Find Inhibitors of Phosphoglycerate Mutase (AID 504548); conditions: biochemical enzyme activity; Potency: inhibition qHTS; series mostly up to 57.5 µM;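 also: end-point luminescence from Kinase-GloPlus after the PGAM reaction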
Chain of phosphoglycerate mutase (Leishmania major) (Q4Q090 1-553): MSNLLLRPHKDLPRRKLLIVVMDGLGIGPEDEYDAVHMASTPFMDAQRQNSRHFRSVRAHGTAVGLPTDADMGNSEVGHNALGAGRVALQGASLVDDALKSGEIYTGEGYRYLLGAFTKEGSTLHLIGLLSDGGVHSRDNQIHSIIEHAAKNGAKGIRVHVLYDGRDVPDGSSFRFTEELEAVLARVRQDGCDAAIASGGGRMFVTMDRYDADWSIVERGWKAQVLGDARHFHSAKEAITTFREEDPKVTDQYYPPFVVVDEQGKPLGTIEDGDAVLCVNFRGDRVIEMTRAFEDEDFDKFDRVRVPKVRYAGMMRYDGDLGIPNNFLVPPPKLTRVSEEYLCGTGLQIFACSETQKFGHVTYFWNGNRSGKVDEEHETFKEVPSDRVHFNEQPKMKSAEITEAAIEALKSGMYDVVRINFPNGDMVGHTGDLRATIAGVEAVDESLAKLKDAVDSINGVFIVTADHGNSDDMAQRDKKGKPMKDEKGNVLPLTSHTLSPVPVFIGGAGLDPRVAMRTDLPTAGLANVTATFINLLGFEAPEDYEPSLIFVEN
In short: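 Inhibition of L. major PGAM was assessed by Kinase-GloPlus luminescence following a 45-minute room-temperature reaction with enzyme at 1.25nM final.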

[5] = biological target: Ubiquitin carboxyl-terminal hydrolase 1 (Homo sapiens) (UniProt O94782); assay: Inhibitors of USP1/UAF1: Pilot qHTS (AID 504865); conditions: purified USP1/UAF1, Ub-rhodamine cleavage fluorescence; series mostly up to 114 µM;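 also: rhodamine fluorescence freed from ubiquitin-rhodamine substrate followed over time; top concentration of the series differs between compounds; nearly all actives have a fitted effect of over 35% in size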
Chain of Ubiquitin carboxyl-terminal hydrolase 1 (Homo sapiens) (O94782 whole entry, looked up): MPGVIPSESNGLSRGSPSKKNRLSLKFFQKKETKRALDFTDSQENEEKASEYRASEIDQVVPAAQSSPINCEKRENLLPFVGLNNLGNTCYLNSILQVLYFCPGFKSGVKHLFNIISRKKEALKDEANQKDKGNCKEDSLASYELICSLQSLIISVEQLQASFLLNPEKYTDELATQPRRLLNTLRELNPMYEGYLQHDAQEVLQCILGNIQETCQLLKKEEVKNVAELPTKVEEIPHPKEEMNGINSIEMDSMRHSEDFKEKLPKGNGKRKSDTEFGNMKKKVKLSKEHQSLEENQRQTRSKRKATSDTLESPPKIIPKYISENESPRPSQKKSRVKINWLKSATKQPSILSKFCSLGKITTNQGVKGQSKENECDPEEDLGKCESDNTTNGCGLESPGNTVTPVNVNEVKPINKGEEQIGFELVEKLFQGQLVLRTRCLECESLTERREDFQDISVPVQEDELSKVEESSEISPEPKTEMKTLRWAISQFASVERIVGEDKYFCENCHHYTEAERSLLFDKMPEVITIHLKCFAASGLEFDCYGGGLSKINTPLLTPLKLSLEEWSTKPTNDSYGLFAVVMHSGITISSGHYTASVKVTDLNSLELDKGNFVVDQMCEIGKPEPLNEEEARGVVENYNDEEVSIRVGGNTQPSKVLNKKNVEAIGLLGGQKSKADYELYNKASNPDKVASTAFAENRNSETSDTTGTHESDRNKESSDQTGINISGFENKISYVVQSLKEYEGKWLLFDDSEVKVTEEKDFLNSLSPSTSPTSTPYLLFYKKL
In short: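 USP1/UAF1 complex at 1 nM preincubated 15 min at room temperature with compound, then Ub-Rho substrate added at 150 nM final. Fluorescence (480/540 nm) read kinetically in 50 mM HEPES pH 7.8, 0.5 mM EDTA, 1 mM TCEP, 0.1 mg/ml BSA, 0.01% Tween-20.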

[6] = qHTS for Inhibitors of ATXN expression: Validation of Cytotoxic Assay (AID 588349); conditions: cytotoxicity counter-screen for ATXN expression inhibitors, cell viability; series mostly up to 57.1 µM;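 also: cells exposed to compound for 72 hr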
In short: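 HEK293, compound dose series, 72 hr / 37 degrees C; viability via CellTiter Glo (intracellular ATP).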

[7] = qHTS for Inhibitors of ATXN expression: Validation (AID 588378); conditions: cell-based ATXN2 expression reporter assay, luminescence; series mostly up to 57.1 µM; also: nearly all actives have a fitted effect of over 75% in size
In short: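 HEK293 cells carrying ATXN2-firefly luciferase reporter, treated with compound 24 h at 37 °C. Viability read first by CellTiter-Fluor (405/525 nm), then reporter expression by Bright-Glo luminescence; controls were a known ATXN2 expression inhibitor and a luciferase inhibitor.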

Measured: Potency

CN1CCc2ccccc2Cc2[nH]c3ccccc3c2CC1
inactive: all assays above

CN1[C@@H](CC(=O)c2ccccc2)CCC[C@H]1C[C@H](O)c1ccccc1
not listed: [6] | [7]
inactive: all other assays above

COc1cc(C(O)CO)ccc1OS(=O)(=O)O (centres undefined)
inactive: all assays above

CC(C)(C)c1ccc(S(=O)(=O)/C=C/C#N)cc1
not listed: [6] | [7]
inactive: all other assays above

OC[C@H]1O[C@@H](n2cnc3c(NC4CCCCC4)ncnc32)[C@H](O)[C@@H]1O
inactive: all assays above

S=C(S)OC1CC2CC1C1CCCC21 (centres undefined)
not listed: [7]
inactive: all other assays above

C=C/C(C)=C/[C@@]1(C)SC(=O)C(C)=C1O
inactive: [1]

COc1cccc(OC)c1OCCNCC1COc2ccccc2O1 (centres undefined)
not listed: [7]
inactive: all other assays above

C=C[C@@H]1CN2CC[C@@H]1C[C@H]2[C@H](O)c1ccnc2ccc(OC)cc12
inactive: [1] | [2] | [3] | [4]

C[N+](C)(CCCCCC[N+](C)(C)CCCN1C(=O)c2cccc3cccc(c23)C1=O)CCCN1C(=O)c2cccc3cccc(c23)C1=O
inactive: all assays above

O=S(=O)(c1cccc2c(I)cccc12)N1CCCNCC1
not listed: [6] | [7]
inactive: all other assays above

N=C(N)SCCc1ccc(CCSC(=N)N)cc1
inactive: all assays above

c1ccc(-c2ccccn2)nc1
inactive: all assays above

CN1C2CCC1CC(OC(=O)C(O)c1ccccc1)C2 (centres undefined)
not listed: [7]
inactive: all other assays above

CC(C)(C)NCC(O)COc1nsnc1N1CCOCC1 (centres undefined)
inactive: [1]

O=C(O)CC[C@@H](C(=O)O)N1C(=O)c2ccccc2C1=O
inactive: all assays above

NCCSSCCN
inactive: all assays above

NCCCCCCCCCCN
not listed: [6] | [7]
inactive: all other assays above

CN(C)C(N)=NCCC[C@H](N)C(=O)O
inactive: all assays above

C=CC(N)CCC(=O)O (centres undefined)
not listed: [7]
inactive: all other assays above

Fc1cccc(/C=N/N=C/c2cccc(F)c2)c1
not listed: [7]
inactive: all other assays above

NO
inactive: all assays above

CO/N=C(\C(=O)N[C@@H]1C(=O)N2C(C(=O)O)=C(COC(C)=O)CS[C@H]12)c1csc(N)n1 (stereo in doubt)
inactive: [1]

NCCCS(=O)(=O)O
not listed: [7]
inactive: all other assays above

O=c1[nH]c2ccccc2n1CCCN1CCN(C(c2ccccc2)c2ccccc2)CC1
inactive: [1]

O=C(O)[C@@H]1C[C@H](C(=O)O)N1
not listed: [7]
inactive: all other assays above

CN1CCc2cc(O)c(O)cc2C(c2ccccc2)C1 (centres undefined)
not listed: [6] | [7]
inactive: all other assays above

CN[C@H](CC(C)C)C(=O)N[C@H]1C(=O)N[C@@H](CC(N)=O)C(=O)N[C@H]2C(=O)N[C@H]3C(=O)N[C@H](C(=O)N[C@H](C(=O)O)c4cc(O)cc(O)c4-c4cc3ccc4O)[C@H](O)c3ccc(c(Cl)c3)Oc3cc2cc(c3O[C@@H]2O[C@H](CO)[C@@H](O)[C@H](O)[C@H]2O[C@H]2C[C@](C)(N)[C@H](O)[C@H](C)O2)Oc2ccc(cc2Cl)[C@H]1O
inactive: [1]

O=C(O)CC1CCCc2ccccc2C1O (centres undefined)
inactive: all assays above

O=C(O)CCCC[C@@H]1CCSS1
not listed: [7]
inactive: all other assays above
